IL1B secr inh: inhibitors of inflammasome signaling (IL-1 beta secretion); activity change, % at 57.5 µM; actives 4.7% (n = 360,000); AID 743279; THP-1 LPS/ATP IL-1B secretion, AlphaLISA, 16 h; hits give low values; in the data active means activity change below about -50%; inconclusive means mostly about -30% to -49%
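THP-1 cells pretreated 1 hr with compounds (up to 57.5 uM final), then stimulated with LPS (250 ng/mL final) plus ATP (1.25 mM final); secreted IL-1B measured by AlphaLISA after 16 hr, decreased signal indicating inhibition.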
DT40 TDP1 no CPT: qHTS for Inhibitors of human tyrosyl-DNA phosphodiesterase 1 (TDP1): qHTS in cells in absence of CPT. actives 15% (n = 420,000). Potency, µM (doses to about 46.2 µM), usual class: inhibitors. DT40 Tdp1-/- hTDP1 cells, no CPT, ATP luminescence, 48 h; further: nearly all actives have a fitted effect of over 55% in size
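Camptothecin absent (DMSO only). Human TDP1-complemented DT40 knockout cells, 400 cells/well, 37 °C for minimum 48 hr; ATP measured via CellTiter-Glo, 30 min dark incubation, luminescence.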
DT40 TDP1 CPT: DT40-hTDP1 cell growth loss with CPT; chicken DT40 Tdp1-/-;hTDP1 cells + 20 nM CPT, ATP luminescence, 48 h; Potency, µM (highest dose often 46.2 µM), hits mostly inhibitors; actives 12% (n = 420,000); AID 686979; further: nearly all actives have a fitted effect of over 55% in size
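Cell growth measured by CellTiter-Glo luminescence after a minimum 48 h, 37 C compound exposure with 20 nM CPT in Tdp1-knockout DT40 cells stably expressing hTDP1, seeded 400/well; qHTS titration format.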
DRD3 antagonist: blocks the human D3 dopamine receptor; AID 652054; actives 2.5% (n = 360,000); P35462; D3R cells, DiscoveRx beta-arrestin luminescence, antagonist mode; hits give low values; max response, negative = inhibition, %; in the data active means max response below about -50%; inconclusive means no clear call, values can overlap the other calls
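Cells expressing the human receptor were seeded at 1500 cells/well, incubated overnight at 37 degrees C in 5% CO2, then exposed to library compounds with dopamine controls for 90 minutes at 37 degrees C before luminescent detection.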
D3 ag: D3 dopamine receptor (human) agonism; actives 0.58% (n = 410,000); AID 652048; P35462; D3R DiscoveRx beta-arrestin cells, luminescence, 90 min; max activation, %; in the data active means max activation above about 30%
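Agonist-mode cell screen: cells plated at 1500/well and incubated overnight at 37 °C, then exposed to library compounds for 90 min at 37 °C. Detection reagent was added for 30–60 min at room temperature, and luminescence was read.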
ClpP mod: qHTS Assay for Activators of ClpP | ATP-dependent Clp protease proteolytic subunit (Bacillus subtilis (strain 168)), P80244 | purified B. subtilis ClpP, FRET peptide cleavage, 20 min | Potency, µM (top dose mostly 57.5 µM) | actives 1.9% (n = 340,000) | AID 651965, 2013; active means well fitted falling curve with a large enough effect; inconclusive means small, poorly fitted or top-dose-only effect; inactive means no such curve, though single readings can be large or run the other way; further: the source files actives as falling curves though it sought activators and does not explain the sign; nearly all actives have a fitted effect of over 65% in size
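FRET quenching reversal measured ClpP activation: 10 microg/mL B. subtilis ClpP at pH 8 with the FRET-FV decapeptide, read at 430 nm after 320 nm excitation. The 20-min minus 0-min signal was scaled between DMSO/no-enzyme wells and ADEP (5.8 microM final).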
Of the large screens only hits and unclear results are named; the others gave an inactive call. Rows were chosen to be rich in hits. Some 21% of all compounds tested hit in one or more screens of this group. Unless noted, the call rests on the fitted dose curve; in most records, active means well fitted inhibition curve with a large enough effect; inconclusive means small, poorly fitted or top-dose-only effect; inactive means flat fitted curve, though single readings scatter.

COc1ccc(-c2cc3ccccc3n2CC(O)CNCCO)cc1 (configuration not stated)	DT40 TDP1 no CPT 14.6µM, DT40 TDP1 CPT 23.1µM, ClpP mod 11.2µM
CCc1ccccc1NC(=O)c1cnc(N2CCCCC2)c2ccccc12	DT40 TDP1 no CPT inconclusive, DT40 TDP1 CPT 18µM (no result: IL1B secr inh, DRD3 antagonist)
O=C(Nc1cccc(C(F)(F)F)c1)Nc1nnc([C@@H]2C[C@H](O)[C@@H](CO)O2)s1	DT40 TDP1 no CPT inconclusive, DT40 TDP1 CPT 18µM
CCNC(=O)C1(C)CCN(C(=O)c2ccc(N(C)C)cc2)C1 (configuration not stated)	none
C/C(=N\NC(=O)c1ccc(Cl)cc1)c1ccc(Br)s1	DT40 TDP1 no CPT 10µM, DT40 TDP1 CPT 12µM, DRD3 antagonist inconclusive
COc1ccc(S(=O)(=O)N2CCCCC2)cc1	none
CCC(c1nnnn1-c1ccc2c(c1)OCCO2)N1CCN(c2ccccc2)CC1 (configuration not stated)	DT40 TDP1 no CPT inconclusive, DT40 TDP1 CPT inconclusive
O=C(COc1ccc(S(=O)(=O)NC2CCCCC2)cc1)N1CCN(c2ccc(F)cc2)CC1	DT40 TDP1 no CPT 20.6µM, DT40 TDP1 CPT 16.4µM
COc1ccc(CC(=O)NC(C)(C)CC(C)=O)cc1OC	none
Cc1ccc(-c2nc(Cn3c(SCc4ccc(F)cc4)nc4cccnc43)c(C)o2)cc1	DT40 TDP1 no CPT 0.82µM, DT40 TDP1 CPT 0.73µM, ClpP mod inconclusive (no result: IL1B secr inh, DRD3 antagonist)
COc1ccc(C(=O)NC2CC3CCCC(C2)N3Cc2ccccc2)cc1 (configuration not stated)	IL1B secr inh inconclusive, DRD3 antagonist -108.4 (no result: ClpP mod)
O=C(CCSc1ccc(Cl)cc1)N1CCN(S(=O)(=O)c2ccccc2)CC1	DT40 TDP1 no CPT 18µM, DT40 TDP1 CPT 21µM
O=c1c2ccccc2nc(-c2ccccc2)n1CCCN1CCOCC1	none
CCc1ccccc1NC(=S)N(CCN(C)C)Cc1cccs1	none (no result: ClpP mod)
CCC(=O)NC(=S)NNC(=O)c1ccccc1[N+](=O)[O-]	none
Cc1cc(C)c2nc(N(CCCN(C)C)C(=O)c3ccc4c(c3)OCCO4)sc2c1	IL1B secr inh -79, DT40 TDP1 no CPT 16µM, DT40 TDP1 CPT 13µM (no result: ClpP mod)
Cc1ccc(N2CCN(C(=O)C3CCC(=O)N(Cc4ccc(Cl)cc4)C3)CC2)c(C)c1 (configuration not stated)	DT40 TDP1 no CPT 18µM, DT40 TDP1 CPT 18µM
COc1ccccc1CNC(=O)CCS(=O)(=O)c1ccc2c(c1)oc(=O)n2C	none (no result: IL1B secr inh, DRD3 antagonist)
COc1ccc(-n2c(=O)c(-c3cccs3)nc3cncnc32)cc1	none (no result: IL1B secr inh, DRD3 antagonist, D3 ag, ClpP mod)
CCN(CC)c1ccc(NC(=O)c2ccco2)c(C)c1	DT40 TDP1 no CPT inconclusive, DT40 TDP1 CPT inconclusive
Cc1c(C)n(Cc2ccc(Cl)cc2)c2ccc(C(=O)NCCN3CCOCC3)cc12	DT40 TDP1 no CPT inconclusive, DT40 TDP1 CPT inconclusive
COc1ccc(CCNC(=O)CCn2c(=O)c3ccccc3n(Cc3ccccc3F)c2=O)cc1OC	DT40 TDP1 no CPT 12µM, DT40 TDP1 CPT 15µM (no result: IL1B secr inh, DRD3 antagonist)
COc1ccc(N2CCN(C(=O)COC(=O)c3ccc(CSC)o3)CC2)cc1	none
CN(C)S(=O)(=O)N1CCC(Oc2ccc(C(=O)N3CCCCCC3)cc2)CC1	DT40 TDP1 no CPT 13µM, DT40 TDP1 CPT 23µM
CC1(C)Cc2c(C#N)c(N3CCOCC3)nc(-c3ccccc3)c2CO1	DT40 TDP1 no CPT inconclusive, ClpP mod 35µM
Cc1c(NS(=O)(=O)c2ccc(NC(=O)CCC(=O)O)cc2)c(=O)n(-c2ccccc2)n1C	IL1B secr inh -71
O=C1CC(C(=O)N2CCCC(c3nc(-c4ccncc4)ncc3-c3ccccc3)C2)C2(CCCCC2)O1 (configuration not stated)	none (no result: IL1B secr inh, DRD3 antagonist, D3 ag, ClpP mod)
CN(Cc1cccs1)C(=O)c1ccc(Cl)c(S(=O)(=O)N2CCCCCC2)c1	DT40 TDP1 no CPT inconclusive (no result: ClpP mod)
CN(CC(=O)Nc1ccccc1Br)C(=O)CCSc1ccc(F)cc1	DT40 TDP1 no CPT 13µM, DT40 TDP1 CPT inconclusive
CCOC(=O)c1cc(NC(=O)c2ccco2)ccc1N1CCOCC1	none (no result: ClpP mod)
CCCCCCn1c(=O)n2n(c1=O)[C@@H]1CN(S(=O)(=O)c3ccc(C)cc3)C[C@]1(O)[C@@H](OC(=O)NCc1ccco1)C2	IL1B secr inh inconclusive, DT40 TDP1 no CPT 23µM, DT40 TDP1 CPT inconclusive
CCCN1CCN(C(=O)Cn2c(-c3cccs3)cc3cc(F)ccc32)CC1	DT40 TDP1 CPT 11.6µM (no result: IL1B secr inh, DRD3 antagonist)
N#Cc1c(SCC(N)=O)nc2c(c1-c1ccc(O)cc1)CCCC2	none
CCc1ccc(N(CC)C(=O)Cn2cnc3sc(C)c(S(=O)(=O)N4CCN(c5ncccn5)CC4)c3c2=O)cc1	none (no result: IL1B secr inh, DRD3 antagonist)
COC(=O)C1=C(C)N(C)C(=S)NC1c1ccc(OC)cc1OC (configuration not stated)	none
Cc1ccc(S(=O)(=O)N2CCCCC2)cc1NC(=O)C1COc2ccccc2O1 (configuration not stated)	DT40 TDP1 no CPT inconclusive, DT40 TDP1 CPT inconclusive
Cc1ccc(C(=O)NCC#N)cc1	DT40 TDP1 no CPT inconclusive, DT40 TDP1 CPT inconclusive (no result: ClpP mod)
CC(=O)Nc1ccc(N2CCOCC2)c(S(=O)(=O)Nc2ccccc2Cl)c1	none
Cc1cccc(-n2ncc3c(NCCCO)ncnc32)c1	none
COc1cccc(CNC(=O)c2ccc3c(c2)c(C)c(C)n3Cc2ccccc2)c1	DT40 TDP1 no CPT 18µM, DT40 TDP1 CPT 16µM, ClpP mod inconclusive (no result: IL1B secr inh, DRD3 antagonist)
O=C(CSCc1nc2ccccc2[nH]1)N1CCN(c2cccc(Cl)c2)CC1	IL1B secr inh inconclusive, DT40 TDP1 no CPT inconclusive, DT40 TDP1 CPT 23µM, DRD3 antagonist inconclusive
CC(C)CCN(C)C1CCN(S(=O)(=O)c2cccc(C(F)(F)F)c2)CC1	IL1B secr inh -52.7, DRD3 antagonist inconclusive

Source: PubChem (National Center for Advancing Translational Sciences (NCATS))
